Results as given in the supplement of paper PMC10681739.

What was measured:
[1] = biological target: T1, ETS1 (UniProt P14921); assay: ETS1 binding intensity (PBM fluorescence), ETS1 alone (arbitrary fluorescence units); higher = stronger binding; settings: ETS1 concentration 1 nM; RUNX1 concentration 0 nM
T1 sequence: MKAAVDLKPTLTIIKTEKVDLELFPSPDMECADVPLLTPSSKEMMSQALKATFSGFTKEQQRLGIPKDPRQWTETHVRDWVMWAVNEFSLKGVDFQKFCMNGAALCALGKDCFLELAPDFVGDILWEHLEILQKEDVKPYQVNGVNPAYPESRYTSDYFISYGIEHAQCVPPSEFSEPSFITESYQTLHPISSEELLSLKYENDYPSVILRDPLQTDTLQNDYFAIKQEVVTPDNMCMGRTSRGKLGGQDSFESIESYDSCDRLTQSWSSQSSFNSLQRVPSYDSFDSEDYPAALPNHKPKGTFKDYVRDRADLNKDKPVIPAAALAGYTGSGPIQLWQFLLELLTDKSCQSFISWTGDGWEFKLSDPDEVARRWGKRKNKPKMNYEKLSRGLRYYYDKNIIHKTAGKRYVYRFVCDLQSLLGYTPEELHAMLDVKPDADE

[2] = biological target: RUNX1 (UniProt Q01196); assay: RUNX1 binding intensity (PBM fluorescence), RUNX1 alone (arbitrary fluorescence units); higher = stronger binding; settings: RUNX1 concentration 2 nM; ETS1 concentration 0 nM
RUNX1, sequence (Q01196 whole entry): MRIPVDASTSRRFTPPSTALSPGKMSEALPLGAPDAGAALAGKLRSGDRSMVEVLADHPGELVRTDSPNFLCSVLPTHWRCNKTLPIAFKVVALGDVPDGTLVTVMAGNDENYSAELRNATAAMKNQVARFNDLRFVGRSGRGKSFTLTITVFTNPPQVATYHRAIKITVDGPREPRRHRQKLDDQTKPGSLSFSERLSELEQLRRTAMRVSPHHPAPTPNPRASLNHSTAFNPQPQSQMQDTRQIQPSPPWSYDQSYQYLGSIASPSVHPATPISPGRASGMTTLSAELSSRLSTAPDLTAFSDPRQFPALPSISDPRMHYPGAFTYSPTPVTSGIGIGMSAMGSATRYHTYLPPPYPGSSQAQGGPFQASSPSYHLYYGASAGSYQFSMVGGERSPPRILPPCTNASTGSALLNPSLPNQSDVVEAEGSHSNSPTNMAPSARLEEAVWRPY
Method: (§1)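 Cooperative gcPBM on 36-bp genomic probes with neighbouring ETS1 and RUNX1 sites. Recombinant human RUNX1 (2 nM) was incubated alone or with ETS1 (25 nM) and detected with anti-RUNX1 antibody plus Alexa488 secondary. Values are medians over 4 replicate spots; the RUNX1+ETS1 data were normalised to the RUNX1-only data. The probes sit in constant array flanks that are not printed.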

[3] = biological target: T1, ETS1; assay: ETS1 binding intensity (PBM fluorescence) in presence of RUNX1, normalised to ETS1-only experiment (arbitrary fluorescence units); higher = stronger binding; settings: ETS1 concentration 1 nM; RUNX1 concentration 25 nM
[4] = biological target: RUNX1 (UniProt Q01196); assay: RUNX1 binding intensity (PBM fluorescence) in presence of ETS1, normalised to RUNX1-only experiment (arbitrary fluorescence units); higher = stronger binding; settings: RUNX1 concentration 2 nM; ETS1 concentration 25 nM
Method: as §1
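Throughout, for RUNX1 binding intensity (PBM fluorescence) in presence of ETS1, normalised to RUNX1-only experiment: Full-length recombinant human ETS1 or RUNX1 bound to double-stranded 36-bp genomic probes on microarrays, detected by protein-specific primary antibody and Alexa488 secondary, spot fluorescence as median of four replicate spots.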
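Throughout, for RUNX1 binding intensity (PBM fluorescence), RUNX1 alone: Full-length recombinant human RUNX1 bound to double-stranded 36-bp genomic probes on a high-density microarray, scored as Alexa488 fluorescence per spot via anti-RUNX1 antibody, median of four replicate spots.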

Row | Sequence | ETS1 binding intensity [1] | RUNX1 binding intensity [2] | ETS1 binding intensity [3] | RUNX1 binding intensity [4]
1 | ACTACAACTTCCGACTTGCATCACTGCGGTGGCGCT | 425 | 942 | 573 | 1830
2 | CACCGACCGGAAGGGCCCCAAGGATCCCCGCAGCAG | 2130 | 831 | 2710 | 1380
3 | ATGTTTGGGGCCGGAAGTGGGTTGGAGGTGTGGCGG | 24700 | 706 | 23800 | 2830
4 | GCCCCGGAAGTGGCCCGGCTGTTGGCCGCAGCGGGA | 2810 | 667 | 3480 | 1710
5 | GACACCCCACACCGGAAACCTCAGACAGTCCTCAGC | 4120 | 1170 | 4680 | 2900
6 | GCGAAAAACGCGGAAATGCGGTGGCGGCGGCCCGCT | 885 | 721 | 1190 | 1210
7 | AGCCGCCACTTCCTGTCTCTGCGGGTGCATGCTCTT | 3730 | 863 | 5990 | 3580
8 | GAGGACTTCCGGGTGGGTGTGATATCTGCGGGCCCG | 848 | 760 | 677 | 1940
9 | AACAGCACACAGGAAGTTACCGCTGAAGCAAAGGAG | 2750 | 813 | 4760 | 1250
10 | CGCCTGCCCCACTTCCGCCCGGACCCGCAGCCCCTA | 2450 | 1240 | 3210 | 3610
11 | AACATCCTGTGTAAAGAGAATTGAATGTGGTTTTCT | 559 | 821 | 1360 | 2600
12 | GCGCCAGTCACCGTTTCCTGTGGTTTGCTGCCCGCC | 1790 | 1050 | 3010 | 2810
13 | AGACCCGGATATGCGCCGGGGACCCCCAGACCGCGC | 743 | 733 | 697 | 969
14 | CTTCAGCCGCCACTTCCCCGCCCCCGCAGCCCGACA | 936 | 1290 | 925 | 1290
15 | CCCCGCGGAACTCTGGCACAGTCAGCTGACCGCAGA | 424 | 1600 | 2000 | 1440
16 | TGCAGCTTCCTGTCTGAGGCTTTGTGGTCCTTTCAT | 753 | 862 | 889 | 2480
17 | GCGCAGGTCCCGGATGTTGCGGACAGTATGAGGCAA | 3250 | 661 | 4560 | 1570
18 | ACCGGCCGAGCCAACTTCCGGCCGCAGAGGCTGCCG | 5830 | 756 | 7630 | 1840
19 | CCGCTGACATCCGCTTGGCCTGCGGCTTCTTTCTGT | 715 | 1080 | 1030 | 2740

Row | Sequence | ETS1 binding intensity [1] | RUNX1 binding intensity [2] | ETS1 binding intensity [3] | RUNX1 binding intensity [4]
20 | TGTCTTCAGGAAGTGTAGCAGGTGTTGAGGTCAAGC | 900 | 703 | 998 | 914
21 | GACTATGTGCTTCCGGTCTCCAATACCGCAGGAGGG | 4950 | 981 | 13600 | 2690
22 | GGATGAACAGGAAGCTAAAGTAAATACCACAGTGAC | 1710 | 764 | 3860 | 1190
23 | ATCTTACCCCGGAAATGACAACAGTGCCGCAAACTG | 7580 | 906 | 10400 | 1620
24 | AGTCCTGCCCACTTCCTGCCGCAAGAGAAATCCACT | 1930 | 1250 | 3260 | 9180
25 | GTGGGAGCGGAAGCCTGAGCGGCCTGCGGCCTCCGG | 863 | 692 | 1070 | 1040
26 | CTCTGCCCGCTTCCGCTGGCGGTACCTCAGAGCCGC | 919 | 904 | 920 | 4710
27 | CTGCGCGGCCGGAAGTCGGCGGTTTCCCAGACGACG | 20800 | 759 | 30000 | 2820
28 | CAGAGAGCGGACTTCCGCGACGCGGGTAAGCCGGGC | 498 | 670 | 368 | 894
29 | AGTCTCGTTTCCTGTGCGCTGTGGCCACCTGGCAGC | 1110 | 716 | 1050 | 1790
30 | ACTGCACGGCTGGGAGGATGTGGTCACACACGCCAC | 1380 | 869 | 11400 | 1350
31 | GTGGGGCGGGCTTCCGGCGCTCCCACCGCGAGCCGA | 921 | 790 | 1050 | 1500
32 | CAGATCCGGCGTGGACGAAGCTCGGGAACCACAACA | 353 | 798 | 456 | 1150
33 | GGTTTCCGGGTGAAAAAAAAAAAAAAAACCACGCCA | 461 | 906 | 529 | 1740
34 | AGGCGGCAGGAAATGACCCCATCCCGCAGCCTGGGC | 2480 | 806 | 5190 | 2040
35 | GGGCAGCAGCAGACCGGAAACCACAGCCGACTAAGA | 10700 | 1160 | 29500 | 3330
36 | CTTTGCTGCCGCCTTCCTGTGCGGGGCCGTGGCGGC | 493 | 720 | 389 | 1020
37 | GCGGGGCGCAGGAAGCGGGGCGAAACCACTGTTGGC | 1040 | 753 | 1550 | 1010
